{
  "source": "PubChem BioAssay (NCATS)",
  "note": "Records with an inconclusive call do not appear. A call without a number means that no potency is given here. Active and inactive are the calls of the source. Calls follow the shape of the full dose curve. Potency is read from the fitted curve at half-maximal effect.",
  "data": [
    {"assay": "Cytotoxicity counterscreen for inhibitors of SARS-CoV-2 cell entry (AID 1645845); also: nearly all actives have a fitted effect of over 50% in size", "conditions": "cell viability (SARS-CoV-2 entry assay cells); series mostly up to 57.1 µM", "how_it_was_run": "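ATP-content luminescence (ATPLite 1step, 15 min RT) read after 48 h compound exposure of Expi293F cells stably expressing human ACE2; normalized to cells-only wells and media-only wells.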", "values": [
      {"smiles": "C=C1c2cccc(O)c2C(O)=C2C(=O)[C@]3(O)C(O)=C(C(N)=O)C(=O)[C@@H](N(C)C)[C@@H]3[C@@H](O)[C@H]12", "Potency": "inactive"},
      {"smiles": "COc1cc(O)c(C(=O)c2ccccc2)cc1S(=O)(=O)O", "Potency": "inactive"},
      {"smiles": "Oc1cccc(-c2c3nc(c(-c4cccc(O)c4)c4ccc([nH]4)c(-c4cccc(O)c4)c4nc(c(-c5cccc(O)c5)c5ccc2[nH]5)CC4)C=C3)c1", "Potency": "inactive"},
      {"smiles": "CN(C)CCOc1ccccc1Cc1ccccc1", "Potency": "inactive"},
      {"smiles": "COc1ccc2c(c1)C(=O)N(CCc1ccc(S(=O)(=O)NC(=O)NC3CCCCC3)cc1)C(=O)C2(C)C", "Potency": "inactive"},
      {"smiles": "CCOCC(O)COc1ccc(NC(=O)CC[S+](C)C)cc1", "note": "(centres undefined)", "Potency": "inactive"},
      {"smiles": "Nc1c2c(nc3ccccc13)CCCC2", "Potency": "inactive"},
      {"smiles": "C[C@@H](CN(C)C)CN1c2ccccc2Sc2ccccc21", "Potency": "inactive"},
      {"smiles": "Cc1cc2nc3ccc(=[N+](C)C)cc-3sc2cc1N", "Potency": "22.4 µM (active)"},
      {"smiles": "CCN(CC)CCOC(=O)C1(c2ccccc2)CCCC1", "Potency": "inactive"},
      {"smiles": "C#C[C@]1(O)CC[C@H]2[C@@H]3CCc4cc(O)ccc4[C@H]3CC[C@@]21C", "Potency": "inactive"},
      {"smiles": "O=C(O)[C@H](O)[C@@H](O)[C@H](O[C@@H]1O[C@H](CO)[C@H](O)[C@H](O)[C@H]1O)[C@H](O)CO", "Potency": "inactive"},
      {"smiles": "C=C1C(=C/C=C2\\CCC[C@]3(C)[C@@H]([C@H](C)/C=C/[C@@H](O)C4CC4)CC[C@@H]23)C[C@@H](O)C[C@@H]1O", "Potency": "inactive"},
      {"smiles": "CN1C[C@H](C(=O)N[C@]2(C)O[C@@]3(O)[C@@H]4CCCN4C(=O)[C@H](Cc4ccccc4)N3C2=O)C[C@@H]2c3cccc4[nH]cc(c34)C[C@H]21", "Potency": "inactive"},
      {"smiles": "CN1CCOC(c2ccccc2)c2ccccc2C1", "note": "(centres undefined)", "Potency": "inactive"},
      {"smiles": "CCC(=O)O[C@]1(C(=O)CCl)[C@@H](C)C[C@H]2[C@@H]3CCC4=CC(=O)C=C[C@]4(C)[C@@]3(F)[C@@H](O)C[C@@]21C", "Potency": "inactive"},
      {"smiles": "CCCS(=O)c1ccc2nc(NC(=O)OC)[nH]c2c1", "note": "(centres undefined)", "Potency": "inactive"},
      {"smiles": "CCCCOc1cc(C(=O)OCCN(CC)CC)ccc1N", "Potency": "inactive"},
      {"smiles": "CN(C)CCCOc1nn(Cc2ccccc2)c2ccccc12", "Potency": "inactive"},
      {"smiles": "O=C(Nc1ccc([N+](=O)[O-])cc1)Nc1ccc([N+](=O)[O-])cc1", "Potency": "inactive"},
      {"smiles": "O=C1NCCN1CCN1CCC(c2cn(-c3ccc(F)cc3)c3ccc(Cl)cc23)CC1", "Potency": "28.2 µM (active)"},
      {"smiles": "CN1CCC(=C2c3ccccc3CCc3cccnc32)CC1", "Potency": "inactive"},
      {"smiles": "OC(CCN1CCCCC1)(c1ccccc1)c1ccccc1", "Potency": "inactive"},
      {"smiles": "C#CC1(O)CC[C@H]2[C@@H]3CCC4=CCCC[C@@H]4[C@H]3CC[C@@]21C", "note": "(some centres undefined)", "Potency": "inactive"},
      {"smiles": "COc1cc(N)c(Cl)cc1C(=O)NC1CCN(CCCOc2ccc(F)cc2)CC1OC", "note": "(centres undefined)", "Potency": "inactive"},
      {"smiles": "Clc1ccc(Cn2c(CN3CCCC3)nc3ccccc32)cc1", "Potency": "inactive"},
      {"smiles": "CCCCOc1ccc(C(=O)CCN2CCCCC2)cc1", "Potency": "inactive"},
      {"smiles": "CC(C)C[C@@H]1[C@H](c2ccccc2)OC(=O)N1CCCN1CCCCCC1", "Potency": "inactive"},
      {"smiles": "CCCCNc1ccc(C(=O)OCCN(CC)CC)cc1", "Potency": "inactive"},
      {"smiles": "CCN(CC)CCOCCOC(=O)C1(c2ccccc2)CCCC1", "Potency": "inactive"},
      {"smiles": "O=C1N(c2ccccc2)c2ccccc2C1(Cc1ccncc1)Cc1ccncc1", "Potency": "inactive"},
      {"smiles": "COCc1c(C(C)C)nc(C(C)C)c(/C=C/[C@@H](O)C[C@@H](O)CC(=O)O)c1-c1ccc(F)cc1", "Potency": "inactive"},
      {"smiles": "O=S(=O)(c1cccc2cnccc12)N1CCCNCC1", "Potency": "inactive"},
      {"smiles": "O=C1C(CCS(=O)c2ccccc2)C(=O)N(c2ccccc2)N1c1ccccc1", "note": "(centres undefined)", "Potency": "inactive"},
      {"smiles": "C=CCOc1cc(Cl)ccc1C(=O)NCCN(CC)CC", "Potency": "inactive"},
      {"smiles": "CC(=O)c1ccc2c(c1)N(CCCN(C)C)c1ccccc1S2", "Potency": "inactive"},
      {"smiles": "CN1CCC(OC(c2ccccc2)c2ccccc2)CC1", "Potency": "inactive"},
      {"smiles": "Cn1cc(C(=O)[C@@H]2CCc3nc[nH]c3C2)c2ccccc21", "Potency": "inactive"},
      {"smiles": "O=C(CCCCC(=O)Nc1c(I)cc(I)c(C(=O)O)c1I)Nc1c(I)cc(I)c(C(=O)O)c1I", "Potency": "inactive"}
    ]}
  ]
}
